Holding throughout (test): thermal shift delta Tm vs DMSO control; higher = stronger stabilization (binding)
Details in all cases: 12.5 µM; protein concentration 2 µM

Experiment [1] concerns LOC_OS01G01410-cb001. The method, boiled down: (§1)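 Heating from 25°C to 95°C at 0.05°C/s, fluorescence was recorded for 19.5 μl wells of 2 μM E. coli-expressed, purified rice kinase domain in 100 mM potassium phosphate pH 7.5, 150 mM NaCl, 10% glycerol and 5 × SYPRO Orange with compound in DMSO. Boltzmann fits gave melting temperatures for this differential scanning fluorimetry assay. The shift reported is the mean of three replicates against the DMSO-only protein.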

The test system of experiment [2] is LOC_OS01G02750-cb003. The method, boiled down: as §1
Experiment [3] has as its system LOC_OS01G10900-cb004. The method, boiled down: as §1
The test system of experiment [4] is LOC_OS01G13800-cb001. The method, boiled down: as §1
In experiment [5] the test system is LOC_OS01G14860-cb001. The method, boiled down:
as §1

For experiment [6], the system named is LOC_OS01G21960-cb002. The method, boiled down:
as §1

Experiment [7] concerns LOC_OS01G39600-cb002. The method, boiled down:
as §1

In experiment [8] the test system is LOC_OS01G48390-cb002. The method, boiled down: as §1
Experiment [9] concerns LOC_OS01G51400-cb002. The method, boiled down:
as §1

In experiment [10] the test system is T1, LOC_OS01G52050-cb004.
T1 sequence (whole entry): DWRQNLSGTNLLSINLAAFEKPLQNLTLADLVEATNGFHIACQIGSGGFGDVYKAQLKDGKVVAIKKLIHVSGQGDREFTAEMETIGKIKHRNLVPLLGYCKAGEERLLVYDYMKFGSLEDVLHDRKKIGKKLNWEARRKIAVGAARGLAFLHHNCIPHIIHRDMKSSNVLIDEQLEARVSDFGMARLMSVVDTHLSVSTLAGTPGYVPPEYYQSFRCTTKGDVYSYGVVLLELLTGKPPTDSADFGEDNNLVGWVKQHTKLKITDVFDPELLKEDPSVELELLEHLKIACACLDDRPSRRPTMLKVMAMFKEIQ
The method, boiled down: as §1

The subject of experiment [11] is LOC_OS01G57100-cb003. The method, boiled down: as §1
The test system of experiment [12] is LOC_OS01G60330-cb001. The method, boiled down:
as §1

In experiment [13] the test system is LOC_OS01G60700-cb002. The method, boiled down: as §1
Experiment [14] deals with LOC_OS01G63280-cb003. The method, boiled down:
as §1

In experiment [15] the test system is LOC_OS01G67340-cb003. The method, boiled down: as §1
Experiment [16] relates to LOC_OS01G70970-cb002. The method, boiled down:
as §1

Experiment [17] relates to LOC_OS02G07810-cb001. The method, boiled down:
as §1

Experiment [18] relates to LOC_OS02G08530-cb003. The method, boiled down: as §1
The test system of experiment [19] is LOC_OS02G14120-cb001. The method, boiled down: as §1
Experiment [20] relates to LOC_OS02G17970-cb001. The method, boiled down:
as §1
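Note: purified Escherichia coli-expressed rice kinase domain construct.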

As for `Cc1nc(Nc2ncc(C(=O)Nc3c(C)cccc3Cl)s2)cc(N2CCN(CCO)CC2)n1` [Dasatinib], the “thermal shift delta Tm” value is 1.38 °C in experiment [1]; 0.59 °C in [2]; 4.47 °C in experiment [3]; 0.61 °C in experiment [4]; 0.27 °C in [5]; 1.22 °C in experiment [6]. The “thermal shift delta Tm” value came out at 5.93 °C in experiment [7]; 0.6 °C in [8]; 0.66 °C in experiment [9]; 0.79 °C in experiment [10]; 0.7 °C in experiment [11]; 0.68 °C in experiment [12]. Besides, the “thermal shift delta Tm” value in experiment [13] was 1.43 °C; in experiment [14], 0.25 °C; in experiment [15], 0.73 °C; in experiment [16] it was 0.48 °C; in experiment [17] it was 0.58 °C; in experiment [18] it was 0.93 °C. The “thermal shift delta Tm” value in [19] came out at 4.94 °C; in [20] it was 0 °C.
Consider `NCC(=O)Nc1ccc(-n2nc(C(F)(F)F)cc2-c2ccc3c(ccc4ccccc43)c2)cc1`, for which the “thermal shift delta Tm” value is 1.11 °C in experiment [1]; 6.14 °C in experiment [2]; 0.31 °C in experiment [3]; -0.76 °C in experiment [4]; -0.8 °C in experiment [5]; 0.55 °C in experiment [6]. Also, the “thermal shift delta Tm” value in [7] is 2.28 °C; in experiment [8], 0.79 °C; in experiment [9] it was -0.21 °C; in experiment [10], 2.4 °C; in experiment [11] it was 0.88 °C; in experiment [12], 4.36 °C. For the same compound, the “thermal shift delta Tm” value was 0.02 °C in experiment [13]; 3.67 °C in [14]; -0.53 °C in experiment [15]; 0.2 °C in experiment [16]; 0.25 °C in experiment [17]; 0.42 °C in experiment [18]. The “thermal shift delta Tm” value in [19] was 1.29 °C; in [20], -0.34 °C.
`Nc1ccc(C(=O)Nc2cccc(-c3nc(N4CCOCC4)c4oc5ncccc5c4n3)c2)cn1`: the “thermal shift delta Tm” value came out at 1.9 °C in [1]; 1.58 °C in [2]; 1.27 °C in experiment [3]; 0.49 °C in experiment [4]; 0.58 °C in experiment [5]; 0.56 °C in experiment [6]. For the same compound, the “thermal shift delta Tm” value in experiment [7] is 0.13 °C; in experiment [8] it was 0.28 °C; in experiment [9] it was 0.29 °C; in experiment [10], 0.45 °C; in experiment [11], 1.26 °C; in [12], 1.1 °C. Also, the “thermal shift delta Tm” value in experiment [13] was 1.16 °C; in [14], -0.04 °C; in [15], -0.15 °C; in [16], 0.23 °C; in [17], 0.77 °C; in experiment [18], 1.1 °C. The “thermal shift delta Tm” value in experiment [19] worked out at 0.34 °C; in experiment [20], 0.35 °C.
`Nc1nc(N)c(N=O)c(OCC2CCCCC2)n1`: the “thermal shift delta Tm” value was 0.83 °C in experiment [1]; 0.95 °C in experiment [2]; 0.44 °C in [3]; -0.3 °C in experiment [4]; 1.5 °C in experiment [5]; 1.67 °C in [6]. The “thermal shift delta Tm” value in [7] is -1.66 °C; in [8] it was 0.08 °C; in [9], 0.44 °C; in experiment [10], 1.13 °C; in [11] it was 1.14 °C; in experiment [12], 2.6 °C. Also, the “thermal shift delta Tm” value in experiment [13] was 1.46 °C; in experiment [14], 0.91 °C; in experiment [15] it was 0.46 °C; in [16], 1.27 °C; in [17] it was 0.51 °C; in [18], 0.99 °C. The “thermal shift delta Tm” value was found to be 2.99 °C in experiment [19] and 0.61 °C in experiment [20].

The record behind these values is the supplement of paper PMC9694430.
